SMILES strings stand for the structures. Out of some 65,000 compounds screened, about 85 (0.1%) were called active. Cut-off read from the data, not from the text of the source: active = inhibition above about 50%; inactive = the rest. Only a selection was taken, and actives are over-represented in it overall.

Chain of M-phase inducer phosphatase 2 (Homo sapiens) (P30305 whole entry, looked up, the tested form may be a part): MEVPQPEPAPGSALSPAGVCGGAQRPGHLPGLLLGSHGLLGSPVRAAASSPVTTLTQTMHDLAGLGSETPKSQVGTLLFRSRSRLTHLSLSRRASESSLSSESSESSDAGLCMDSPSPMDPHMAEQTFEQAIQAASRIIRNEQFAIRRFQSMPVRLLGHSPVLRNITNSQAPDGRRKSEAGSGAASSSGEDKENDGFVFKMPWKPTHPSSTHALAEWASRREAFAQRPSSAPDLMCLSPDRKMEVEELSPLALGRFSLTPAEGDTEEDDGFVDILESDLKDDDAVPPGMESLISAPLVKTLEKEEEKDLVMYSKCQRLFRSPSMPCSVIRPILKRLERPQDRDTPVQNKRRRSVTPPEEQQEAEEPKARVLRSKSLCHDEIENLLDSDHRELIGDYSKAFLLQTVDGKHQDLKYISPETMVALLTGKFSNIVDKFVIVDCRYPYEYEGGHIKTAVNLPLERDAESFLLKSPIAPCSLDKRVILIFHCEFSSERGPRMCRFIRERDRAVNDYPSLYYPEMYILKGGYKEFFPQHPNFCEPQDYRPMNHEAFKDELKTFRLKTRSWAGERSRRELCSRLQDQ

The assay concerns the target M-phase inducer phosphatase 2 (Homo sapiens) (UniProt P30305). Description: human Cdc25B tyrosine phosphatase blockers – biochemical, OMFP fluorescence, catalytic domain, primary screen (AID 368). As to conditions: recombinant Cdc25B, OMFP fluorescence Ex485/Em525; hits give high values;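 compounds tested at 10 µM final in the well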.
As to `Cc1nn(Cc2ccc(Cl)c(Cl)c2)c(C)c1NC(=O)c1cc(C2CC2)on1`, the inhibition – broadly, the change of the read-out against control, counted positive when it falls – was -9.41% (inactive). Consider `CC1CCCC(N2CCN(C(=O)c3ccc(F)cc3)CC2)C1` (stereo unspecified), for which the inhibition was -7.26% (inactive). In the case of `CCOC(=O)c1cccc(NC(=O)C2CCCN(S(=O)(=O)c3cnc[nH]3)C2)c1` (stereo unspecified), the inhibition is -1.24% (inactive).

For `Cc1cc(=O)oc(C)c1C(=O)NC1CC(C)(C)NC(C)(C)C1`, the inhibition is -30.7% (inactive).

Consider `O=C(O)[C@@H]1CCCN1c1ncnc2sc3c(c12)CCC3`, for which the inhibition was 1.46% (inactive). `CCCN1CCN(CCCNC(=O)CN2C(=O)COc3ccccc32)CC1`: the inhibition was -2.33% (inactive).

Regarding `O=S(=O)(NCc1ccccn1)c1ccc(F)cc1`, the inhibition is -7.59% (inactive).

On to `COc1ccc(N2CCN(C3CC(=O)N(c4ccc5c(c4)OCCO5)C3=O)CC2)cc1` (stereo unspecified), for which the inhibition is 5.32% (inactive). Take `Cc1nc2c(-c3ccccc3)c(C)[nH]n2c(=O)c1Cl`: the inhibition is -4.09% (inactive). On to `CCOC(=O)c1[nH]c2c(c1C)C(=O)CC(c1ccc(N(C)C)cc1)C2` (stereo unspecified), for which the inhibition was -8.71% (inactive). In the case of `O=S(=O)(Nc1ccc2nc(-c3ccco3)[nH]c2c1)c1ccccc1`, the inhibition is -8.83% (inactive).

Regarding `O=C(Nc1ccc2c(c1)nc1n2CCCCC1)c1cc(S(=O)(=O)N2CCOCC2)ccc1Cl`, the inhibition is 7.55% (inactive). On to `COc1cccc(N(C(=O)c2ccn[nH]2)C2(C(=O)Nc3c(C)cccc3C)CCCCC2)c1`, for which the inhibition is 4.58% (inactive). For `CC(Nc1nc(N2CCCC2)nc2ccccc12)c1ccccc1` (stereo unspecified), the inhibition is -6.08% (inactive).

As for `CCn1cc(C(=O)NCC2COc3ccccc3O2)c2cc(OC)c(OC)cc2c1=O` (stereo unspecified), the inhibition was -8.97% (inactive). `O=C(COc1cccc(-n2cnnn2)c1)NCCC1=CCCCC1`: the inhibition was -1.12% (inactive).

Turning to `O=C(NC1=NCCS1)c1ccc(Cl)s1`, the inhibition is 1.03% (inactive). As to `Fc1ccccc1C(c1nnnn1Cc1ccc2c(c1)OCO2)N1CCN(Cc2ccccc2)CC1` (stereo unspecified), the inhibition was -4.84% (inactive). As to `CCOC(=O)C1=C(C)NC(C)=C(C(=O)OCC)C1C1=COCCO1`, the inhibition was 1.59% (inactive). Consider `O=C(NC1(C(F)(F)F)N=C2SCCN2C1=O)c1ccco1` (stereo unspecified), for which the inhibition is 0.794% (inactive). For the compound `Cc1ccc(CNC(=O)CN2CCN(Cc3ccc(Cl)cc3)C2=O)cc1`, the inhibition is 1.98% (inactive). As for `CCCCc1cc(=O)oc2cc(C)cc(OCc3nn[nH]n3)c12`, the figure is -4.64% (inactive); as for `O=C(Nc1cccc(C(=O)N2CCCC2)c1)c1ccccc1`, -4.63% (inactive); as for `Cc1occc1C(=O)Nc1cccc(Cn2cccn2)c1`, -8.98% (inactive). As to `O=C(CSc1nnc(-c2cccnc2)n1Cc1ccco1)c1ccc(Cl)c(Cl)c1`, the inhibition is 8.97% (inactive). As to `CC(C)Cc1cc(C(=O)NCCc2ccccc2)no1`, the inhibition was -7.12% (inactive).

As for `FC(F)(F)c1nnc2sc(-c3ccco3)nn12`, the inhibition was 6.19% (inactive).

Regarding `CCOC(=O)C1CCCN(C(=O)C2CCN(c3nnc(-n4cccc4)s3)CC2)C1` (stereo unspecified), the inhibition was 6.02% (inactive). Under `O=C(C1CCN(c2nnc(-n3cccc3)s2)CC1)N1CCc2ccccc2C1` stands -4.75% (inactive); under `CNC(=O)c1nnn(-c2ccccc2)c1C(=O)NC`, 0.211% (inactive).

`COc1ccc(N2C(=O)CN=C2Nc2cccc(C)c2C)cc1OC`: the inhibition is -17.1% (inactive).

Take `O=C(CN1C(=O)C2C3C=CC(C3)C2C1=O)NCC1COc2ccccc2O1` (stereo unspecified): the inhibition is -2.93% (inactive). For `Cc1cc(C)cc(NC(=O)N2CCC(NC(=O)c3ccc(F)cc3)CC2)c1`, the inhibition is 5.11% (inactive). As for `CCOc1ccc(C(=O)Nc2cc(OC)ccc2OC)cc1`, the figure is -1.04% (inactive); as for `COc1ccc(C)cc1NC(=O)c1[nH]c(C)c(C(C)=O)c1C`, -7.67% (inactive). As for `COc1ccccc1Nc1ncnc2c1oc1ccccc12`, the figure is 14.9% (inactive); as for `c1ccc(CSc2nnc(-c3ccco3)n2Cc2ccccc2)cc1`, -11.9% (inactive); as for `O=C(C1=C(O)C(=O)N(Cc2ccccc2)C1c1cccnc1)c1ccco1` (stereo unspecified), -7.28% (inactive). As for `O=C(N1CCOCC1)N(Cc1ccccc1)c1ccccn1`, the figure is -13.1% (inactive); as for `CCN(CC)C(=O)C1CCC(C)(C(=O)O)C1(C)C` (stereo unspecified), -11.3% (inactive); as for `CCOC(=O)c1c(NC(=O)c2cccs2)sc(C)c1C`, -1.19% (inactive). With `COc1ccc(S(=O)(=O)N(C)CC(=O)Nc2ccc3c(c2)OCCO3)cc1OC`, the inhibition is -5.79% (inactive).

As to `O=C1c2ccccc2C(=O)N1CCc1nn[nH]n1`, the inhibition was 2.01% (inactive). Take `COc1ccc(C(=O)NCc2cn3ccccc3n2)cc1`: the inhibition was 8.6% (inactive). In the case of `Nc1ccc(SCCN2C(=O)c3ccccc3C2=O)cc1`, the inhibition was 3.47% (inactive). Turning to `Cc1cc(NS(=O)(=O)c2ccccc2)no1`, the inhibition was -0.238% (inactive). As to `CCOC(=O)CNC(=O)CN1C(=O)CCSc2ccccc21`, the inhibition was -0.999% (inactive). As for `CCCC(=O)Nc1ccc(C(=O)NCCCn2ccnc2)cc1`, the inhibition was 2.06% (inactive). As for `CCOC(=O)c1ccn(-c2nc(-c3ccco3)cc(C(F)(F)F)n2)n1`, the inhibition is -12.2% (inactive). Under `O=C(O)C1CC=C(Cl)CC1C(=O)NCc1ccccc1` (stereo unspecified) stands -4.83% (inactive); under `O=C(c1ccc(S(=O)(=O)N2CCOCC2)cc1)N1CCN(c2ccccc2)CC1`, 1.6% (inactive).

Turning to `CC(NC(=O)Nc1ccccc1)c1ccccc1` (stereo unspecified), the inhibition was -11.4% (inactive). For the compound `O=S(=O)(c1cccc(-c2nnc(SC(F)F)n2-c2ccccc2)c1)N1CCCCC1`, the inhibition is 10.3% (inactive). As for `Cc1ccc(S(=O)(=O)N2C3C=CC(C3)C2C(=O)O)cc1` (stereo unspecified), the inhibition was -0.599% (inactive). With `CCc1c(C)nc2cc(-c3cccs3)[nH]n2c1=O`, the inhibition is -13.1% (inactive).

As to `CCC(=O)Nc1cccc(NC(=O)CSc2nnnn2C2CCCC2)c1`, the inhibition is -2.8% (inactive).

`COc1ccc(-c2noc(-c3cccc(OC)c3OC)n2)cc1OC`: the inhibition is -12.3% (inactive). With `O=S(=O)(/C=C/c1ccccc1)NCCc1ccccn1`, the inhibition is 102% (active). `CCOC(=O)c1c(C)[nH]c(C(=O)NCc2ccccc2OC)c1C`: the inhibition is 0.611% (inactive). On to `CC(C)Oc1ccc(C(=O)Nc2cc(=O)n(C)c(=O)n2C)cc1`, for which the inhibition was -9.38% (inactive). Turning to `CCOC(=O)c1c(C)nc(-c2ccccc2)nc1NC(=O)C(C)C`, the inhibition was -5.5% (inactive). `O/N=C(\c1ccc2c(c1)OCCO2)C1CCCCC1`: the inhibition is -1.56% (inactive). In the case of `CC(=O)N1CCC(C(=O)Nc2nc(-c3ccccc3)ns2)CC1`, the inhibition is -5.67% (inactive). With `COc1cccc2c(C)c(C(=O)O)[nH]c12`, the inhibition is 50.5% (active). Take `CCCc1nc(N)nc2c1C(=O)CC(C)(C)C2`: the inhibition was -1.09% (inactive). In the case of `CC(C)C(c1nnnn1C1CCCC1)N1CCN(c2ccccc2F)CC1` (stereo unspecified), the inhibition is -10.2% (inactive). On to `CC1CN(c2cc(=O)n(Cc3ccc(F)cc3)c(=O)[nH]2)CC(C)O1` (stereo unspecified), for which the inhibition is -7.48% (inactive). `CCCN(CCC)C(=O)C1c2ccccc2Oc2ccccc21`: the inhibition was -5.87% (inactive). On to `COc1ccc(-n2nc3c(c2NC(=O)Cc2cccc(C)c2)CS(=O)C3)cc1` (stereo unspecified), for which the inhibition was -6.02% (inactive). Under `O=C(OCC(=O)c1cccs1)C1=COCCO1` stands -13.5% (inactive); under `CCN(CCCCOC(=O)c1ccc(OC)c(OC)c1)C(C)Cc1ccc(OC)cc1` (stereo unspecified), -19.9% (inactive); under `COCCCN1C(=O)c2ccc(C(=O)Nc3ccc(OC)cc3OC)cc2C1=O`, -4.42% (inactive). With `CCOC(=O)C(CC)Sc1ncnc2c1nnn2-c1ccc(F)cc1` (stereo unspecified), the inhibition was -12.7% (inactive). As for `c1ccc(CSc2nnc(-c3ccco3)c(-c3ccco3)n2)cc1`, the figure is 50.3% (active). Turning to `CC(=O)Nc1ccc(S(=O)(=O)NCCc2ccccc2)cc1`, the inhibition is -7.41% (inactive).

Turning to `CC1CN(C2CCN(C(=O)COc3ccccc3)CC2)CC(C)O1` (stereo unspecified), the inhibition is -13.1% (inactive). For `CC1(C)CC(O)C(CCC(O)c2ccccc2)C(C)(C)N1` (stereo unspecified), the inhibition was -23.8% (inactive). As for `O=C(CN1C(=O)C2C3C=CC(C3)C2C1=O)NCCc1ccccc1Cl` (stereo unspecified), the figure is -3.46% (inactive); as for `CCOC(=O)c1ccc(-c2ccc(C(=O)Nc3cccnc3)o2)cc1`, -8.16% (inactive). As for `CC(=O)N1CCN(C(=O)Nc2cccc(C(F)(F)F)c2)CC1`, the inhibition is -11.9% (inactive).

For the compound `O=C(Cn1c(-c2ccc(Cl)cc2)noc1=O)N1CCN(c2ccccc2F)CC1`, the inhibition is -5.95% (inactive).

Turning to `CCn1ncc(C2=NOC(C(=O)N3CCN(c4ccccc4)CC3)C2)c1C` (stereo unspecified), the inhibition was -17.4% (inactive). Consider `Clc1ccccc1CSc1nnc(-c2ccco2)c(-c2ccco2)n1`, for which the inhibition was -25.9% (inactive). Turning to `O=C(c1ccco1)N1CCN=C1SCc1cccc(Cl)c1`, the inhibition is -9.08% (inactive). Take `COc1ccc(CCNC(=O)c2cc(-c3ccc4c(c3)OCO4)on2)cc1OC`: the inhibition is -4.69% (inactive). Consider `COc1ccccc1NC(=O)CSc1nnc(Cn2nnc(-c3ccccc3)n2)n1-c1ccccc1`, for which the inhibition was -10.9% (inactive). For `COC(=O)c1c(NC(=O)c2cccs2)sc2c1CCCC2`, the inhibition is -11.6% (inactive). As to `COCCNC(=O)CN(C(=O)CCC(=O)Nc1cc(C)on1)c1ccc(C)cc1C`, the inhibition was 11.4% (inactive). With `CCOc1cc(N2CCOCC2)c(OCC)cc1NC(=O)COc1cccc2cccnc12`, the inhibition is -6.8% (inactive). `CCCc1cc(=O)oc2c(C)c(O)c(CN3CCCCC3)cc12`: the inhibition is -7.47% (inactive). `CCN1C(=O)C(C(=O)NC(C)c2ccccc2)C2CC1(C)Oc1ccccc12` (stereo unspecified): the inhibition is -6.65% (inactive). For the compound `CC1CN(C(=O)c2ccc3c(c2)OCO3)OC(c2ccccc2)O1` (stereo unspecified), the inhibition is -8.81% (inactive).

`O=S(=O)(Nc1ccccc1N1CCOCC1)c1ccc(Cl)s1`: the inhibition was -16% (inactive). For `CC1=C(C)CC2C(=O)N(c3cccc4ccccc34)C(=O)C2C1` (stereo unspecified), the inhibition was -7.9% (inactive). Take `C[N+]1(CCNC(=O)/C=N/O)CCCCC1`: the inhibition was 15.7% (inactive). Under `COc1ccc(-c2nc3n(c2Br)CCC3)cc1` stands 2.84% (inactive).

Source of the values: PubChem BioAssay AID368 (University of Pittsburgh Molecular Library Screening Center, 2006).
